Among all 310,000 compounds or so, about 2,200 (0.71%) showed an effect of 50% or more. The effect is printed as a negative number. Shown is part of a subset that was picked to be rich in strong results.
Biological target: human ether-à-go-go-related gene (hERG) potassium channel (human, UniProt Q12809)
Experiment: primary screen, population patch clamp on CHO cells stably expressing hERG; higher = less effect of the substance

Sequence of human ether-à-go-go-related gene (hERG) potassium channel (Q12809 whole entry, looked up): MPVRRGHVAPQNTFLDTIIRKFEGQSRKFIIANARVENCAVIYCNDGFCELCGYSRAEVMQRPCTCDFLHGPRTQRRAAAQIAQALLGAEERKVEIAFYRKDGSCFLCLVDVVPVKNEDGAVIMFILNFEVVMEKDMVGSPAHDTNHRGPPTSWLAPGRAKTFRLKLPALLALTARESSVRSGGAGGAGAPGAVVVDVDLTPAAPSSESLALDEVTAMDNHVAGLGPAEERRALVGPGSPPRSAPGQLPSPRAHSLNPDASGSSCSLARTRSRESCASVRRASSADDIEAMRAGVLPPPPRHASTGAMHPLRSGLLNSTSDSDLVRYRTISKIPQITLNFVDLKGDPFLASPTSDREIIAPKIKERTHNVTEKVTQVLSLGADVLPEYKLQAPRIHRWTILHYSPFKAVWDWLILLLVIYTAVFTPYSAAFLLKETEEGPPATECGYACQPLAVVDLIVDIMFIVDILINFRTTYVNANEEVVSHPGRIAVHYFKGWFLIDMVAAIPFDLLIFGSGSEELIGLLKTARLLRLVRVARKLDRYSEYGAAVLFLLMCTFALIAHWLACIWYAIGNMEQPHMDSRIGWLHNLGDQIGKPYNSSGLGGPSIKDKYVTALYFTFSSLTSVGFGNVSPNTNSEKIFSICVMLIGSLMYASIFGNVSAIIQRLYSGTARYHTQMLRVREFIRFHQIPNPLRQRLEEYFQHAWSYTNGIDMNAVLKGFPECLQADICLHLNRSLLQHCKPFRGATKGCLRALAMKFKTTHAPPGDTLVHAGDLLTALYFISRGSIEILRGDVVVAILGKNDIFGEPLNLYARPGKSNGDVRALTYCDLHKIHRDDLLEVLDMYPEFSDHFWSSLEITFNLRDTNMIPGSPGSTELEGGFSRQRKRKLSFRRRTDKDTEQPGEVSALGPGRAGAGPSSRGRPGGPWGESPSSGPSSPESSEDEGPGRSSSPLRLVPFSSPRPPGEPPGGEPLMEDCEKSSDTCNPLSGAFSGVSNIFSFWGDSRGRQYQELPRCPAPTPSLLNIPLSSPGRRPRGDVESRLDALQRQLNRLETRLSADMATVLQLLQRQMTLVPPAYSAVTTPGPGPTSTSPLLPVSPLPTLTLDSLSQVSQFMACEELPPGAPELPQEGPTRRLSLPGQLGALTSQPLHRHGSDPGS

First: O=C(O)C1=C[C@H](C2CC2)C[C@H](OCCCCO)O1
Second: COCCCn1c(=N)c(C(=O)NCC2CCCO2)cc2c(=O)n3ccccc3nc21 (stereo not shown)
The “hERG current change (%, negative = inhibition) at 1uM” value of the first is higher: 12.3% for the first, -44.3% for the second.

First: O=C(CSc1n[nH]c(=O)n1Cc1ccco1)Nc1ccccc1Cl
Second: O=C(Nc1ccc(Cn2nnc3ccccc32)cc1)c1ccco1
The “hERG current change (%, negative = inhibition) at 1uM” value of the first is lower: 6.62% for the first, 9.6% for the second.

Going from `CCOc1cccc(C2/C(=C(/O)c3ccc4c(c3)CC(C)O4)C(=O)C(=O)N2Cc2cccnc2)c1` (stereo not shown) to `O=C1OC(c2ccc(Cl)cc2)/C(=C(/O)c2ccccc2)C1=O` (stereo not shown), the “hERG current change (%, negative = inhibition) at 1uM” value falls from 18.4% to 2.03%.

First: CCOC(=O)NCc1ccccc1
Second: Nc1ccccc1C(=O)NCc1ccccc1
The “hERG current change (%, negative = inhibition) at 1uM” value of the first is lower: -5.01% for the first, 1.59% for the second.

First: CCCCCCS(=O)[C@H]1CS(=O)(=O)C[C@@H]1S(=O)CCCCCC (stereo partly shown)
Second: CCN(C(=O)c1cc2c(=O)n3cccc(C)c3nc2n1CCCOC)C1CCCCC1
The “hERG current change (%, negative = inhibition) at 1uM” value of the first is lower: -25.8% for the first, 4.12% for the second.

First: CNC(=O)Cn1ncc2c3ccccc3n(C)c2c1=O
Second: CCN1CCN(C(=O)c2cc3c(=O)n(C)c4ccccc4c3n2C)CC1
The “hERG current change (%, negative = inhibition) at 1uM” value of the first is higher: 13.1% for the first, 8.54% for the second.

Compared with `O=C(O)CC(NC(=O)C12CC3CC(CC(C3)C1)C2)c1cc([N+](=O)[O-])ccc1Cl` (stereo not shown), `CCOC(=O)N1CCN(S(=O)(=O)c2ccc(C(=O)Nc3nnc(C)o3)cc2)CC1` is higher in “hERG current change (%, negative = inhibition) at 1uM” value: 2.33% for the first, 7.3% for the second.

Going from `Cc1nc(SCC(=O)NC2CCCC2)[nH]c(=O)c1C` to `CC(C)OCCCn1c(SC(C)C(=O)NCC2CCCO2)nc2cc(Cl)ccc2c1=O` (stereo not shown), the “hERG current change (%, negative = inhibition) at 1uM” value rises from 6.4% to 7.81%.

Going from `CCOC(=O)c1ccc(NC(=O)c2nc[nH]c2C(=O)NCCCNC(=O)c2[nH]cnc2C(=O)Nc2ccc(C(=O)OCC)cc2)cc1` to `O=C(COC(=O)c1ccc[nH]c1=O)Nc1ccc2c(c1)OC(F)(F)O2`, the “hERG current change (%, negative = inhibition) at 1uM” value falls from 13.8% to 9.4%.

First: Cc1ccc2nc3c(cc(C(=O)NCC4CCCO4)c(=N)n3CCCOC(C)C)c(=O)n2c1 (stereo not shown)
Second: COCCCn1c(=N)c(C(=O)NCC2CCCO2)cc2c(=O)n3cccc(C)c3nc21 (stereo not shown)
The “hERG current change (%, negative = inhibition) at 1uM” value of the first is higher: -72.5% for the first, -74.8% for the second.

Compared with `Cc1cccn2c(=O)c3cc(C(=O)NCC4CCCO4)c(=N)n(CCN4CCOCC4)c3nc12` (stereo not shown), `COc1ccc(C2c3c(oc4ccc(Cl)cc4c3=O)C(=O)N2CCN2CCOCC2)cc1` (stereo not shown) is higher in “hERG current change (%, negative = inhibition) at 1uM” value: -50.1% for the first, -24% for the second.

Compared with `CC(C)N(Cc1nc(-c2ccc(Cl)cc2)no1)C(=O)CN(C)S(=O)(=O)c1ccc(Cl)cc1`, `CC(C)CC(=O)Nc1nc2ccc(S(C)(=O)=O)cc2s1` is higher in “hERG current change (%, negative = inhibition) at 1uM” value: -5.47% for the first, 4.38% for the second.

Going from `COCCCn1c(=S)[nH]c2c(sc3ccccc32)c1=O` to `CCCCn1c(N)c(N(CCOC)C(=O)c2ccc(-c3cccc(C(F)(F)F)c3)o2)c(=O)[nH]c1=O`, the “hERG current change (%, negative = inhibition) at 1uM” value falls from 14.1% to 10.2%.

First: Cc1cc(C)c2c(N)c(C(=O)NNC(=O)c3ccccc3)sc2n1
Second: Cc1sc2nc(CN3CCCC3)nc(N3CCN(S(=O)(=O)c4ccccc4)CC3)c2c1C
The “hERG current change (%, negative = inhibition) at 1uM” value of the first is higher: 12.8% for the first, -19.4% for the second.

Going from `CC1(C)CC(=O)C2=C(C1)NC(=S)C(C#N)C21CCCCC1` (stereo not shown) to `Cl.O=C(CN1CCN(C2CCCCC2)CC1)Nc1cccc2ccccc12`, the “hERG current change (%, negative = inhibition) at 1uM” value falls from 10.1% to 4.28%.

Compared with `CC(CN1C(C)CCCC1C)OC(=O)c1ccccc1Br.Cl` (stereo not shown), `Cl.O=C(CN1CCN(C2CCCCC2)CC1)Nc1ccccc1-c1ccccc1` is lower in “hERG current change (%, negative = inhibition) at 1uM” value: 4.15% for the first, -70% for the second.

First: Cc1ccc(S(=O)(=O)N2CCN(c3nc(CN4CCCC4)nc4sc(C)c(C)c34)CC2)cc1
Second: Cc1sc2nc(CN3CCCC3)nc(N3CCN(S(=O)(=O)c4cccs4)CC3)c2c1C
The “hERG current change (%, negative = inhibition) at 1uM” value of the first is higher: -48.8% for the first, -65.2% for the second.

Compared with `O=C(NCc1ccco1)c1scc2c1OCCO2`, `O=C(CN1CCCCC1)Nc1ccccc1-c1ccccc1` is higher in “hERG current change (%, negative = inhibition) at 1uM” value: 6.64% for the first, 14.4% for the second.

Compared with `CCCc1c(C(=O)N/N=C/c2cccnc2)nnn1-c1nonc1N`, `CCn1c(N)[n+](CC(=O)Nc2ccc(SC(F)F)cc2)c2ccccc21.[Cl-]` is lower in “hERG current change (%, negative = inhibition) at 1uM” value: 16.6% for the first, -63.1% for the second.

Compared with `COc1nccc(-c2ccc(F)cc2)c1C#N`, `O=C(Cc1ccccc1)Nc1ccc(SC(F)F)cc1` is lower in “hERG current change (%, negative = inhibition) at 1uM” value: 16.9% for the first, 2.98% for the second.

First: O=C(Cn1c(=O)oc2ccccc21)Nc1ccc(Br)cc1
Second: Cc1cc(C)cc(N2C(=O)CC(c3ccccc3)CC2=O)c1
The “hERG current change (%, negative = inhibition) at 1uM” value of the first is higher: 12.5% for the first, 10.3% for the second.

`CC[N+](CC)(CC)CC(=O)Nc1ccc(SC(F)F)cc1.[Cl-]` was tested, and the “hERG current change (%, negative = inhibition) at 1uM” value was 27.1%.

Source: PMC4336329 (PLoS ONE, 2015)
